Source: PubChem BioAssay (National Center for Advancing Translational Sciences (NCATS))
Only some compounds are listed: those with a hit (about 17% of all), similar ones and a draw of the others.
TDP1 cell noCPT = qHTS for Inhibitors of human tyrosyl-DNA phosphodiesterase 1 (TDP1): qHTS in cells in absence of CPT; DT40 Tdp1-/- hTDP1 cells, no CPT, ATP luminescence, 48 h; AID 686978, 2013; 420,000 compounds, 15% hits; Potency, µM (series often up to 46.2 µM), inactives show top-dose activity change, negative = growth inhibition, actives largely listed as inhibitors; also: % is scaled to controls: 0 for no effect and ±100 for the full control effect; nearly all actives have a fitted effect of over 55% in size
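No-CPT arm: Tdp1-/-;hTDP1 DT40 cells (400/well) plus compounds, incubated ≥48 hr at 37 °C. Readout CellTiter-Glo luminescence.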
TDP1 inh = TDP1 (human) enzyme inhibition; Q9NUW8; Potency, µM (titrated, usually from 130 µM), for inactives: at the top dose activity change, negative = inhibition, actives largely listed as inhibitors; 350,000 compounds, 0.28% hits; AID 485290; recombinant TDP1, AlphaScreen DNA substrate cleavage; also: % is scaled to controls: 0 for no effect and ±100 for the full control effect; nearly all actives have a fitted effect of over 40% in size
Target sequence (Q9NUW8 whole entry, looked up): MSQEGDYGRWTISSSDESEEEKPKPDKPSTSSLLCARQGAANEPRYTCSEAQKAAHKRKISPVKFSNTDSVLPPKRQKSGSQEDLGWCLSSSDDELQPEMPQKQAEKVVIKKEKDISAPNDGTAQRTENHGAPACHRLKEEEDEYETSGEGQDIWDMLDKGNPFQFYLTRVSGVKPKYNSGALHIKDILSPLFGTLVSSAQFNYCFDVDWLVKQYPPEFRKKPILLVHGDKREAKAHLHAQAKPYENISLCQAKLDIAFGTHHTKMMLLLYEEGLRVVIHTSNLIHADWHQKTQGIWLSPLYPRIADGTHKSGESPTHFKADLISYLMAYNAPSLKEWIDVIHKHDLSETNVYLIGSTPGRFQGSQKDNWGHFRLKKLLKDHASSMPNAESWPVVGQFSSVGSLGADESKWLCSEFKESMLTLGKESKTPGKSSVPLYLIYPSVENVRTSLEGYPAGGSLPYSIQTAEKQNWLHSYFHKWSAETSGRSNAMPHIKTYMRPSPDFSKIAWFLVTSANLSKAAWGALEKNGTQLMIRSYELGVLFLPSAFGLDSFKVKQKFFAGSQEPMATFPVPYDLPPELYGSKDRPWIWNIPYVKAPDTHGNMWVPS
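Tdp1 1 nM final; 15 min RT w/ cpd; substrate 15 nM, 5 min; beads 10 ug/ml, 10 min; AlphaScreen read. Neg ctrl: no enzyme.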
ClpP mod = qHTS Assay for Activators of ClpP; purified B. subtilis ClpP, FRET peptide cleavage, 20 min; Potency, µM (doses to about 57.5 µM), for inactives: top-dose activity change, negative = active; 340,000 compounds, 1.9% hits; ATP-dependent Clp protease proteolytic subunit (Bacillus subtilis (strain 168)), P80244; active = well fitted falling curve with a large enough effect; inconclusive = small, poorly fitted or top-dose-only effect; inactive = no such curve, though single readings can be large or run the other way; also: the source files actives as falling curves though it sought activators and does not explain the sign; nearly all actives have a fitted effect of over 65% in size
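ClpP 10 microg/mL final, pH 8 Tris/KCl buffer with BSA, glycerol, Tween-20; compound pinned in; FRET-FV substrate; RT 20 min; Ex320/Em430; ΔFRET vs ADEP 5.8 microM, DMSO, no enzyme.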
DT40 TDP1 CPT = DT40-hTDP1 cell growth loss with CPT; chicken DT40 Tdp1-/-;hTDP1 cells + 20 nM CPT, ATP luminescence, 48 h; Potency, µM (highest dose often 46.2 µM), for the others: top-dose activity change, negative = growth inhibition, hits mostly inhibitors; 420,000 compounds, 12% hits; AID 686979; also: % is scaled to controls: 0 for no effect and ±100 for the full control effect; nearly all actives have a fitted effect of over 55% in size
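Cell growth measured by CellTiter-Glo luminescence after a minimum 48 h, 37 C compound exposure with 20 nM CPT in Tdp1-knockout DT40 cells stably expressing hTDP1, seeded 400/well; qHTS titration format.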
An asterisk follows results filed as active; ? = inconclusive; . = no result given; ! = not confirmed by another sample; [ ] = dose if it differs, or a comment. Unless noted, calls follow the shape of the dose curve; as a rule, active = well fitted curve in the direction sought with a large enough effect; inconclusive = small, poorly fitted or top-dose-only effect, or another doubt; inactive = no such curve, though single readings can be large; an effect the other way counts as inactive or inconclusive. Potency is read from the fitted curve at half-maximal effect.

SMILES	TDP1 cell noCPT	TDP1 inh	ClpP mod	DT40 TDP1 CPT
Cn1ccc2c(-c3ccccc3F)cc3c(c21)C1CCC3C1 (stereo not given)	-12.1%	.	5.0%	-7.0%
Cc1cc(C)cc(Nc2cc(C(=O)NCCCN(Cc3ccccc3)C(C)C)c3ccccc3n2)c1	3.26µM*	2.8%	?	3.26µM*
Cc1cc(N2CCN(C)CC2)nc2ccc(NC(=O)c3ccc(Br)o3)cc12	18.4µM*	2.2%	-4.9%	?
COc1ccc(OC)c(C=NNC(=O)c2ccccc2NS(=O)(=O)c2cccs2)c1	-6.4%	-0.5%	-21.0%	-10.9%
O=C1CCC(C(=O)N2CCCCO2)CN1Cc1cccc(F)c1 (stereo not given)	12.7%	1.6%	-2.3%	0.4%
COc1cc(OC)cc(-c2c(-c3cccs3)c3cc(-c4ccn[nH]4)ccc3n2C)c1	16.4µM*	8.8%	4.4%	?
CCC(C(=O)Nc1c(C)cccc1C)n1c(-c2cnc(C)cn2)nc2ccccc21 (stereo not given)	-27.3%	.	-19.4%	-10.4%
CNc1nc(Oc2ccc3sc(C)nc3c2)c2sccc2n1	20.6µM*	.	4.0%	20.6µM*
CC1=C(C(=O)Nc2cccc(F)c2)C2(CCCCCC2)OC1=O	?	-2.5%	-2.0%	?
O=[N+]([O-])c1c(N2CCN(CCO)CC2)nc2ccccn12	-10.8%	2.6%	2.1%	-1.6%
COc1cccc(-c2nc3c(C#N)c[nH]n3c2NC2CCCCC2)c1	?	5.7%	-0.4%	?
COc1ccc(CN2CCN(Cc3cc(=O)oc4cc(C)ccc34)CC2)c(OC)c1OC	16.4µM*	0.0%	-4.2%	25.9µM*
N#Cc1ccccc1OCCCN1CCC(C(O)(c2ccccc2)c2ccccc2)CC1	?	.	0.4%	18.4µM*
COc1cc(OC)c(OC)cc1CN1CCN(Cc2ccc(SC)cc2)CC1	13µM*	-1.8%	-0.4%	?
COc1ccc(C)cc1NS(=O)(=O)c1cnc(N)nc1	-3.5%	6.6%	-1.5%	2.2%
CC1CCCN(C(=O)Cn2nnc(-c3ccccc3F)n2)C1 (stereo not given)	25.9%	.	2.5%	-12.9%
CCc1ccc(/C=N/NC(=O)c2cc(C)on2)s1	-0.5%	0.0%	2.82µM*	0.6%
COc1ccc2nc(NC(=O)C3CCN(S(=O)(=O)c4cccs4)CC3)sc2c1	29.1µM*	2.3%	-3.2%	23.1µM*
O=C(c1cc(COc2cccc3cnccc23)on1)N1CCC(c2ccccc2Cl)C1 (stereo not given)	18.4µM*	5.7%	?	23.1µM*
O=C(NCCc1ccccc1Cl)c1ccc(Cn2c(=O)c3cccn3c3cccnc32)cc1	10.3µM*	-2.6%	4.7%	10.3µM*
Cc1cc(Cl)ccc1NC(=O)C1CCCN(c2nnc(C)c3c(C)n(-c4ccccc4)nc23)C1 (stereo not given)	-13.6%	5.6%	-1.5%	5.6%
O=C(CNc1cccc(C(F)(F)F)c1)N/N=C/c1cccc(Br)c1	?	-1.9%	0.6%	18.4µM*
Cc1cccc(C)c1NC(=O)CNC(=O)c1ccncc1	0.8%	1.3%	-0.5%	-2.8%
Cc1ccc(CNC(=O)CS(=O)(=O)Cc2nc(-c3ccccc3C)oc2C)cc1	16.4µM*	1.2%	18.1%	?
O=Nc1c(O)n(Cc2ccc(Cl)cc2Cl)c2ccccc12	-27.4%	9.2%	0.7%	-16.4%
SMILES	TDP1 cell noCPT	TDP1 inh	ClpP mod	DT40 TDP1 CPT
CCOC(=O)C1(C)C=C(Nc2ccc(NC(C)=O)cc2)C(=O)N1c1ccc(NC(C)=O)cc1 (stereo not given)	-1.6%	-2.7%	25.1µM*	6.1%
CCOc1ccccc1C1NC(c2ccc3c(c2)OCO3)=CC(c2ccccc2O)N1 (stereo not given)	14.1µM*	1.2%	-11.1%	11.2µM*
Cc1cc(C)n(Cc2cccc(C(=O)N/N=C/c3ccncc3)c2)n1	9.9%	1.1%	-0.3%	-12.5%
Cc1cc(=O)oc2c3c(ccc12)OCN(Cc1ccc(Cl)cc1)C3	?	-0.9%	16.3%	?
Cc1cccc(N2C(=O)CC(Sc3nc(C)cc(C)n3)C2=O)c1 (stereo not given)	?	-0.5%	4.5%	?
Cc1ccc(NC(=O)COC(=O)/C=C/c2ccccc2)cc1S(=O)(=O)N1CCOCC1	9.5%	2.5%	.	1.3%
COc1ccc(C(CNC(=O)c2ccc(F)cc2)N2CCCC2)cc1 (stereo not given)	-29.2%	4.7%	-4.2%	-27.7%
COc1cccc(N2C(=O)CSC23C(=O)N(Cc2ccccc2)c2ccccc23)c1 (stereo not given)	.	-2.8%	0.2%	.
O=C(NNC(=O)C1CCCC1)c1cc([N+](=O)[O-])cc([N+](=O)[O-])c1	-11.9%	0.0%	-24.1%	1.1%
O=C(C1CC1)N1N=C(c2ccc(Cl)cc2)CC1(O)C(F)(F)F (stereo not given)	-6.0%	.	-4.8%	-18.7%
COc1ccc(Nc2cc(C(=O)NCCCN3CCN(c4ccc(OC)cc4)CC3)c3ccccc3n2)cc1	8.2µM*	10.4%	0.2%	8.2µM*
COc1ccc(C(CNC(=O)COc2ccc(Br)cc2F)N2CCCC2)cc1 (stereo not given)	-26.0%	2.7%	0.2%	-15.6%
Clc1ccc(CCNc2nc3ccccc3c3nc(-c4ccccc4)nn23)cc1	11.6µM*	2.9%	-3.4%	?
CNC(=O)C1CCCN(c2nnc(C)c3c(C)n(-c4ccccc4)nc23)C1 (stereo not given)	-15.7%	-2.8%	3.6%	-5.7%
CCOc1ccc(CCn2c3c(c(=O)[nH]c2=O)C(NC(=O)c2ccccc2)(C(F)(F)F)C(=O)N3)cc1OCC (stereo not given)	0.7%	1.9%	-1.5%	-5.7%
COC(=O)c1ccccc1NC(=O)c1ccc(COc2cc(C)cc(C)c2)o1	23.1µM*	1.1%	20µM*!	?
COc1ccc(S(=O)(=O)N2CCCCC2)cc1NC(=O)Cc1ccsc1	-3.7%	0.0%	-8.2%	3.7%
COc1cc(-c2nnc(SCC(=O)N3c4ccccc4Sc4ccccc43)o2)cc(OC)c1OC	8.2µM*	2.5%	-7.2%	?
Clc1cccc(Cc2c(C3CCCCC3)nc3c4ccccc4ccn23)c1	16.4µM*	.	-11.0%	?
O=C(c1ccc(S(=O)(=O)N2CCCC2)cc1)N1CCN(Cc2ccc3c(c2)OCO3)CC1	16.4µM*	6.8%	1.6%	?
CC(NS(=O)(=O)OCC(Cl)(Cl)Cl)c1ccc(Br)cc1 (stereo not given)	-26.5%	.	-1.2%	-13.3%
O=C(C1=C[C@H](c2ccc(Br)cc2)C[C@H](OCCCCO)O1)N1CCN(Cc2ccc3c(c2)OCO3)CC1	16.4µM*	5.1%	-5.5%	18.4µM*
Cc1ccc(Nc2nc(N)c3ccccc3n2)cc1C	23.1µM*	.	-5.5%	14.6µM*
CCCNC(=O)Nc1nc(C(N)c2ccc(OC)cc2)cs1 (stereo not given)	-21.9%	.	-0.4%	-21.0%
